Source: PubChem BioAssay AID2546 (National Center for Advancing Translational Sciences (NCATS), 2010)
“And” between values parts separate entries of the source, which are not always exact repeats. Equal entries are not always repeated. The whole screen tested about 310,000 compounds, of which about 11,000 (3.5%) were called active. Inconclusive results (about 8%) are left out. Calls follow the shape of the dose curve; as a rule, active = well fitted inhibition curve with a large enough effect; inconclusive = small, poorly fitted or top-dose-only effect, or effect the other way; inactive = flat fitted curve, though single readings scatter. For the sample, actives were picked, then their nearest neighbours and some compounds at random.

Assay: VP16 counterscreen qHTS for inhibitors of ROR gamma transcriptional activity;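 also: Gal4-VP16 expression switched on by copper sulfate through the metallothionein promoter; nearly all actives have a fitted effect of over 50% in size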
Conditions: Drosophila S2 Gal4-VP16 UAS-luciferase, luminescence, 20 h; series mostly up to 53.6 µM; activity, negative = inhibition: at the top concentration
Source text: NIH Molecular Libraries Probe Production Network [MLPCN]
NIH Chemical Genomics Center [NCGC]
Assay Provider: Dan Littman, New York University
The retinoic acid-related orphan receptor (ROR) gamma is a transcription factor that has a central role in the differentiation of Th17 cells, a subset of T helper cells that secrete the inflammatory cytokines IL-17, IL-17F, and IL-22. Th17 cells have been implicated in graft versus host disease, autoimmune disease and asthma. ROR gamma is induced in naive T helper cells in the presence of TGF-beta combined with IL-6, IL-21, or IL-23, and thereafter directs the expression of the Th17 lineage cytokines. To identify nonspecific inhibitors, a Drosophila Schneider cell line was stably transfected with two vectors: a gene expressing a fusion of the Gal4 DNA binding domain and VP16 transactivation domain under the control of the metallothionine promoter and a Photinus luciferase reporter regulated by the Gal4 binding site enhancer, UAS. […] Small molecule inhibitors that inhibit components common to the RORgt and VP16 assays, such as the Gal4 DNA binding domain or the UAS luciferase reporter, will be active in both assays and thus scored as nonspecific.
For screening, 600 cells in 4 uL/well were dispensed into white solid 1536-well plates (Grenier) using a solenoid-based dispenser. Following transfer of 23 nL compound or DMSO vehicle by a pin tool, the plates were incubated 1 hr at ambient temperature, and 1 uL/well copper sulfate (700 uM final concentration) was added. The plates were centrifuged 15 s at 1000 RPM and incubated 20 hr at ambient temperature. After addition of 1.5 uL Photinus luciferase detection reagent, the plates were incubated 10 min at ambient temperature and then read by a ViewLux (Perkin Elmer) to detect luminescence.
% is scaled to controls: 0 for no effect and ±100 for the full control effect; potency is read from the fitted curve at half-maximal effect.

SMILES	activity, negative = inhibition	Potency
COc1cc(OC)c(/C=N/NC(=O)c2ccc([N+](=O)[O-])cc2)cc1Br	10.7% (inactive)	–
COc1ccc(NC(=O)C(C)N2c3cccc4cccc(c34)S2(=O)=O)c(OC)c1 (stereo not drawn)	-5.36% (inactive)	–
COc1ccc(N(C(=O)c2snc(C(N)=O)c2N)C(C(=O)NC2CCCC2)c2ccco2)cc1OC (stereo not drawn)	18.6% (inactive)	–
C/C(=N\NC(=O)Cc1ccc(Br)cc1)c1cccnc1	-5.69% (inactive)	–
CS(=O)(=O)N1CCN(CC(=O)NC2CCCC2)CC1	-4.75% (inactive)	–
CC(=O)c1nn(-c2cccc(C(F)(F)F)c2)c(=O)[nH]c1=O	6.04% (inactive)	–
CC(C)c1ccc(/C=C2\NC(=O)NC2=O)cc1	-18.8% (inactive)	–
Cc1cccc(CNS(=O)(=O)c2ccc(-c3cnc(C4CC4)o3)cc2)c1	-17.6% (inactive)	–
Cn1sc(NC(=O)c2ccccc2)nc1=O	1.42% (inactive)	–
O=C(CSc1nc(-c2ccccc2)cs1)Nc1cccc([N+](=O)[O-])c1	-25.9% (inactive)	–
COc1ccc(-c2oc3ncnc(NCCCO)c3c2-c2ccc(OC)cc2)cc1	-13.1% (inactive)	–
COc1cc(/C=N/O)cc(Br)c1OS(=O)(=O)c1ccc(C)cc1	–	11.2 µM (active)
COCCN1C(=O)C(=O)/C(=C(/O)c2ccc(S(=O)(=O)N3CCOCC3)cc2)C1c1ccc(O)c(OC)c1 (stereo not drawn)	3.48% (inactive)	–
O=C(NNC(=S)NCc1ccccc1)c1ccc(OC(F)F)cc1	-14.5% (inactive)	–
Cc1cc(C)cc(NC(=S)NCCc2c[nH]c3ccccc23)c1	–	12.6 µM (active)
Cn1cccc1/C=N/NC(=O)CNc1cccc2ccccc12	-5.21% (inactive)	–
CCOC(=O)c1c(C)[nH]c(C)c1S(=O)(=O)N(C)CC(=O)Nc1ccccc1C	0% (inactive)	–
CCc1ccc(-c2cc3c(=O)n(CC(=O)NCCCN4CCN(Cc5ccccc5)CC4)nc(C)n3n2)cc1	-6.24% (inactive)	–
COc1ccc(CNS(=O)(=O)c2ccc(-c3cnc(C4CC4)o3)cc2)cc1	-15.3% (inactive)	–
COc1ccc2[nH]cc(CCN3C(=O)c4ccc(C(=O)O)cc4C3=O)c2c1	-9% (inactive)	–
Cc1ccc(S(=O)(=O)c2c[nH]c3ccc(C)cc3c2=O)cc1	-3.91% (inactive)	–
Cc1onc(C(=O)NN)c1C(=O)N1CCN(C(c2ccccc2)c2ccccc2)CC1	-9.37% (inactive)	–
O=C(Nc1cc(N2CCOCC2)ncn1)NC1(C(F)(F)F)Oc2ccc(Cl)cc2O1 (stereo not drawn)	–	15.8 µM (active)
CSCCC(NC(=O)c1ccc(=O)n(C)n1)c1nc2ccccc2[nH]1 (stereo not drawn)	3.34% (inactive)	–
CNC(=S)N/N=C/c1ccc(OCc2ccccc2)c(Br)c1	–	3.55 µM (active)
CC1CC2=C(CC1/C=N/NC(N)=S)C(C)(C)CCC2 (stereo not drawn)	–	2.82 µM (active)
Oc1c(Cl)cc(Cl)c(Cl)c1Cc1c(O)c(Cl)cc(Cl)c1Cl	–	3.16 µM (active) and 7.08 µM (active) and 3.98 µM (active)
Cc1cc(/C=N/NC(N)=O)c(C)n1C1CCCCC1	-0.922% (inactive)	–
